Data published in ChEMBL document CHEMBL3988442, “University of Dundee, Small-Polar-MMV Screening Library” (2021).
About 13,000 (27%) of roughly 48,000 compounds showed an effect of 50% or more. Some of the results follow.

test system: Wolbachia pipientis; assay: Anti-Wolbachia Cell-Based Screen; format: functional; design: scale not given: in the data most compounds retested in dose-response had high values; details: 5 µM

With CCN(CC)CCNC(=O)c1ccn(COc2cc(C)cc(C)c2)n1 as the compound, how does the “Percent Effect” value read?
The value was 5.075%.

How did the “Percent Effect” value turn out when NCC(=O)N1CCCCC1c1ccc(F)cc1 (centres undefined) was run?
Its value is -11.61%.

CC(SCCC(=O)NC(N)=O)c1c(F)cccc1F (centres undefined) was tested. Which “Percent Effect” value did it give?
The value was -3.785%.

Which “Percent Effect” value does the source give for O[C@@H]1C[C@@H](c2nc(-c3ccc(OC(F)(F)F)cc3)no2)N(CC2CC2)C1 here?
Its value is 9.042%.

For COc1ccc(CN2CCOC3(CCCN(c4cnccn4)C3)C2)cc1.O=C(O)C(F)(F)F.O=C(O)C(F)(F)F (centres undefined), which “Percent Effect” value is on record?
The value was -2.164%.

How did the “Percent Effect” value turn out when COC(=O)C(NC(=O)COC1CCCC1)c1cc(F)ccc1F (centres undefined) was run?
The value was 0.6159%.

CCS(=O)(=O)c1ccccc1N1CCC(NC(C)=O)CC1 was tested. Which “Percent Effect” value did it give?
Its value is -10.39%.

How did the “Percent Effect” value turn out when COc1ccccc1-c1c[nH]c(C2CCCN2)n1.Cl.Cl (centres undefined) was run?
The value was -20.8%.

Which “Percent Effect” value does the source give for CCn1ccnc1CN(C)c1cc(C2CC2)ncn1 here?
Its value is 1.234%.

For Cc1nccn1C1CCCN(C(=O)c2cccc(S(C)(=O)=O)c2)C1 (centres undefined), which “Percent Effect” value is on record?
Its value is 94.78%.

For COc1ccc(CN(C)Cc2ccnc(C3CCCO3)n2)cc1 (centres undefined), which “Percent Effect” value is on record?
The value was 120.3%.

How did the “Percent Effect” value turn out when O=C(O)C(F)(F)F.O=C(O)C(F)(F)F.O=C(O)c1cc2c(nc1N1CCCC1)CCN(C1CCOCC1)CC2 was run?
Its value is -7.138%.

COc1ccnc(N2CCN(C(=O)Cc3ccsc3)CC2)n1 was tested. Which “Percent Effect” value did it give?
The value was 128.2%.

How did the “Percent Effect” value turn out when COCCNC(=O)Nc1ccn(-c2cccc(C(F)(F)F)c2)n1 was run?
Its value is 3.521%.

With CC(C)c1nccn1-c1cccc(C2CCN(C)CC2)n1 as the compound, how does the “Percent Effect” value read?
The value was 4.105%.

COc1ccccc1CC1CCCN(C(=O)c2cc[nH]n2)C1 (centres undefined) was tested. Which “Percent Effect” value did it give?
Its value is 10.34%.

Which “Percent Effect” value does the source give for CN1CCN(C[C@H]2CC[C@@H](Cc3ccc4c(c3)OCO4)O2)CC1 here?
Its value is 5.044%.

Which “Percent Effect” value does the source give for CC(C(=O)N1CCN(c2ncccn2)CC1)n1cncn1 (centres undefined) here?
The value was 114.6%.

With NC(=O)C1(c2cnccn2)CCCN1Cc1ccc(Cl)cc1 (centres undefined) as the compound, how does the “Percent Effect” value read?
Its value is 127.2%.

For O=C(NC1CC1)N1C[C@@H]2CCN(C(=O)c3cscn3)[C@@H]2C1, which “Percent Effect” value is on record?
The value was 121.3%.

For CN1CCC(CO[C@H]2CN(C(=O)c3cccn3C)[C@@H]3COC[C@H]23)CC1, which “Percent Effect” value is on record?
The value was -44.74%.

How did the “Percent Effect” value turn out when CC1CCN(c2cc(-n3cnc(C(=O)N4CCSCC4)c3)ncn2)CC1 was run?
Its value is 13.65%.

For COCCC1CCCCN1Cc1nc(C2CC2)no1 (centres undefined), which “Percent Effect” value is on record?
The value was -11.16%.

For CCC1CN(C(=O)c2ccc(Cl)cc2O)CCN1C(C)C (centres undefined), which “Percent Effect” value is on record?
Its value is -0.08814%.

With Cc1nc(CNC(=O)Cn2nc(-c3ccc(F)cc3)oc2=O)cs1 as the compound, how does the “Percent Effect” value read?
The value was -1.04%.

With Cn1cc(CN2CCCn3cnc(CN4CCCC4=O)c3C2)cn1 as the compound, how does the “Percent Effect” value read?
The value was -11.95%.

For Cc1nc(C)n(CC2CCCN(CCC(=O)NC3CCCCC3)C2)n1 (centres undefined), which “Percent Effect” value is on record?
Its value is 153.2%.

C[C@@H]1CN(C(=O)c2ccc(C#N)nc2)C[C@@]1(O)C1CC1 was tested. Which “Percent Effect” value did it give?
The value was -20.15%.

How did the “Percent Effect” value turn out when COc1cc(N2CC[C@@H](OC)[C@@H]2Cc2ccccc2)ncn1 was run?
The value was 2.999%.
